Key:
Test in all cases: log2 ratio of Biotin-Ahx-Ub-VS probe labelling (fragment/DMSO); higher = less target engagement (more negative = stronger competition), active = hit call of the paper (q ≤ 0.05, log2 ratio ≤ -1)
Details in all cases: compound concentration: 200 uM; treatment time: 3 h
ALG13 = molecular target: T1, ALG13 (UniProt Q9NP73)
T1 sequence (whole entry): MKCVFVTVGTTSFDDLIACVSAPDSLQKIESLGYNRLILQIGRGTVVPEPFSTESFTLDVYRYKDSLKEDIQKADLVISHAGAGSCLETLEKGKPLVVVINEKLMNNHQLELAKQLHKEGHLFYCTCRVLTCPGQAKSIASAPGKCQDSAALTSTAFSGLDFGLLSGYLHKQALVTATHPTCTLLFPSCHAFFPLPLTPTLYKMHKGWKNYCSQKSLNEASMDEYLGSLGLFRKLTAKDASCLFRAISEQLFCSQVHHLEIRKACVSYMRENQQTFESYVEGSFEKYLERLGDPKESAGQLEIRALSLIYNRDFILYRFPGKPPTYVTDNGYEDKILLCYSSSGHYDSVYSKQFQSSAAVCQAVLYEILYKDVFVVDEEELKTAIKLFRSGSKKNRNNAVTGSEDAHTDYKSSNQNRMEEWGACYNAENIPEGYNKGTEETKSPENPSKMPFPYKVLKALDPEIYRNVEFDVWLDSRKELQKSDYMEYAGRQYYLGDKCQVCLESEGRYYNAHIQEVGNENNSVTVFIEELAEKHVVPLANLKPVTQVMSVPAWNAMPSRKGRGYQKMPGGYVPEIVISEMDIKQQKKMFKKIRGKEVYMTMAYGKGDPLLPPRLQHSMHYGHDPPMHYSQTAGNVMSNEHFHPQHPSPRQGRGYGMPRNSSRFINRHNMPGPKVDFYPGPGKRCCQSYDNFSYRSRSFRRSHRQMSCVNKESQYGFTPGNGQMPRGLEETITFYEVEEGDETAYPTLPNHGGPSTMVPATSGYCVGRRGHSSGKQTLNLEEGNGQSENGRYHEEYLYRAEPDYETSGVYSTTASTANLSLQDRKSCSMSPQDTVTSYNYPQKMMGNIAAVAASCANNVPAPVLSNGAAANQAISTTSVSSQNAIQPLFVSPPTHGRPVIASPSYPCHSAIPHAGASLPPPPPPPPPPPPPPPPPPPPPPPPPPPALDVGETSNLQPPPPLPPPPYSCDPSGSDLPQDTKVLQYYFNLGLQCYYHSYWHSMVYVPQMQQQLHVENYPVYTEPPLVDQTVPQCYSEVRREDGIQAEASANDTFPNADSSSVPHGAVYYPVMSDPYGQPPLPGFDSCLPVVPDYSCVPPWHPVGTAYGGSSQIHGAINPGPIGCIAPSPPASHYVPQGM
Outline: (§1)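 The table lists average log2 ratios of fragment over vehicle, from an unpaired t-test on global-median-normalised Spectronaut label-free quantities. Proteins with ≥2 unique peptides were used. Samples were HEK293T lysate (495 µg) treated in triplicate with fragment at 200 µM or vehicle for 3 h, then with Biotin-Ahx-Ub-VS (0.5 µM final) for 1 h, with labelled DUBs NeutrAvidin-enriched and run by diaPASEF LC-MS/MS.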

ATXN3 = ATXN3 (UniProt P54252)
Outline: as §1

BAP1 = molecular target: T2, BAP1 (UniProt Q92560)
T2 sequence (whole entry): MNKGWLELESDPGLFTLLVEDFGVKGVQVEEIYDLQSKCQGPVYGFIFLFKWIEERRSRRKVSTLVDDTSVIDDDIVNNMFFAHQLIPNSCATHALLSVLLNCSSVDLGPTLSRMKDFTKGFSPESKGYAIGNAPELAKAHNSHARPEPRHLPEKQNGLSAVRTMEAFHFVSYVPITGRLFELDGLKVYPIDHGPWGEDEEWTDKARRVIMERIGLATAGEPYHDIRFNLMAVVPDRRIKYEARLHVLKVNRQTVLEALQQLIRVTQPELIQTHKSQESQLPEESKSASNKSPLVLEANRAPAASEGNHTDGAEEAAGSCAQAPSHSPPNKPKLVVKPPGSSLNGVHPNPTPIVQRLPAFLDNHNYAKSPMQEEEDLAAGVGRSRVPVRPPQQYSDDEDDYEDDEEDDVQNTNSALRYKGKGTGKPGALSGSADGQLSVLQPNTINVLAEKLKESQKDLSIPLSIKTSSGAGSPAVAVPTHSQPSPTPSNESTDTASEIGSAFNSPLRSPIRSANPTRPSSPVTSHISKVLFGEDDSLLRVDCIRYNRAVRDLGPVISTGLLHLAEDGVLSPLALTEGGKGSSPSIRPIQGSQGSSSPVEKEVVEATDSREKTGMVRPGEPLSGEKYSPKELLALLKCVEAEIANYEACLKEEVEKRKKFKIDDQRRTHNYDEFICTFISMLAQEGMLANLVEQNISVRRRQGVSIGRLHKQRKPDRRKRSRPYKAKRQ
Outline: as §1

EIF3F = EIF3F (UniProt O00303)
Outline: as §1

EIF3H = EIF3H (UniProt O15372)
Outline: as §1

FAM105A = molecular target: T3, FAM105A (UniProt Q9NUU6)
T3 sequence (whole entry): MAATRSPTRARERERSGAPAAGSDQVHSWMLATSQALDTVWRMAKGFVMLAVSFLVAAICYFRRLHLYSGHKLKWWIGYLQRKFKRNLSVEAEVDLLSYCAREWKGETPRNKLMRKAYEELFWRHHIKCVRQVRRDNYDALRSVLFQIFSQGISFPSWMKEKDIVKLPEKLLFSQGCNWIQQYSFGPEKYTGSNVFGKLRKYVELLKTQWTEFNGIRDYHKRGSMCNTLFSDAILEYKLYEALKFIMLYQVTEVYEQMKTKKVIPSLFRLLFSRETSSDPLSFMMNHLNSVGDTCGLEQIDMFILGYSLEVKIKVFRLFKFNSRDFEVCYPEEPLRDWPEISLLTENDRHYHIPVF
Outline: as §1

OTUB1 = OTUB1 (UniProt Q96FW1)
Outline: as §1

OTUD4 = molecular target: T4, OTUD4 (UniProt Q01804)
T4 sequence (whole entry): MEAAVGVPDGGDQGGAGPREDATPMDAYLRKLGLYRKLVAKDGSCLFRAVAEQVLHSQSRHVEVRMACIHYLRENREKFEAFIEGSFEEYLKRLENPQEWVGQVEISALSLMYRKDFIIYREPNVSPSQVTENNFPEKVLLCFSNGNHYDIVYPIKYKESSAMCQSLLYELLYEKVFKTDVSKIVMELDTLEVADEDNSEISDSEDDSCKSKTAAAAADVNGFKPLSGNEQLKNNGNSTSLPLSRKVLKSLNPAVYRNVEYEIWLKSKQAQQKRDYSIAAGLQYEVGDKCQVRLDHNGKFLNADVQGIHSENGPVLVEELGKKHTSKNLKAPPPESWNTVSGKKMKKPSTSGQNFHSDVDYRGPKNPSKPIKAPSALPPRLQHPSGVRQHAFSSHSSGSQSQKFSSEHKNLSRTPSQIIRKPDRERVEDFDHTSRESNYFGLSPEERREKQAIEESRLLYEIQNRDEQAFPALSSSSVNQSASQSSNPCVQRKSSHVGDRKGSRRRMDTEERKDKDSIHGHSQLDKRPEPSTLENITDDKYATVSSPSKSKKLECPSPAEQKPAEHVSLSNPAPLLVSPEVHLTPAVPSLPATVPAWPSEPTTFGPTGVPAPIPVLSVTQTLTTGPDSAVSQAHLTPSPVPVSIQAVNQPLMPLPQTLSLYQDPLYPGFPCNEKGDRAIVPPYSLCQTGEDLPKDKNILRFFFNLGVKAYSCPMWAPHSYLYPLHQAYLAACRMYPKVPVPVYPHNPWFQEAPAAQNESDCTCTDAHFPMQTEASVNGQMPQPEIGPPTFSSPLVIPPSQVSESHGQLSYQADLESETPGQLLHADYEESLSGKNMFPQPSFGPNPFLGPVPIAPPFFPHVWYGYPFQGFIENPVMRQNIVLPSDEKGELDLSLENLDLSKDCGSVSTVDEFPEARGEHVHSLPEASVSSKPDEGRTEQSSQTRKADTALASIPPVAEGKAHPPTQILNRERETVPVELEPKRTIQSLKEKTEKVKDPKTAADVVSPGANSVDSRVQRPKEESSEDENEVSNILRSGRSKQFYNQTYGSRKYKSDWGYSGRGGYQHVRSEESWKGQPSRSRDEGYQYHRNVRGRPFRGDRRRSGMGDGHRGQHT
Outline: as §1

OTUD5 = molecular target: T5, OTUD5 (UniProt Q96G74)
T5 sequence (whole entry): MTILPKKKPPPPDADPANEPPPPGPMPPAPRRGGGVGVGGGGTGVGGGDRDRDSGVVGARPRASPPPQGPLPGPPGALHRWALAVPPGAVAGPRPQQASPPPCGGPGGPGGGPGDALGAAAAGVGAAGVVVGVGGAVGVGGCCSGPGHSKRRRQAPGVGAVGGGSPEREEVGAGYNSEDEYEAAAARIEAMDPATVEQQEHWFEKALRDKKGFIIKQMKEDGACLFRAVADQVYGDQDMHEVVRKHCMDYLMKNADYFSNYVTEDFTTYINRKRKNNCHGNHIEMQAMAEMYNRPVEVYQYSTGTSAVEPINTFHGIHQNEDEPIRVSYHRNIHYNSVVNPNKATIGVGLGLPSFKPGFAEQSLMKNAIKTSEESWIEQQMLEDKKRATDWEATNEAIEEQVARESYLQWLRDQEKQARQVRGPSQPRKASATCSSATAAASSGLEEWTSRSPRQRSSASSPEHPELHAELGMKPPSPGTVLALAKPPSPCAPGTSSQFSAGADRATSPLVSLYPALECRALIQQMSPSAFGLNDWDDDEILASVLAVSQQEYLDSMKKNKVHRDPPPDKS
Outline: as §1

Measured: log2 ratio of Biotin-Ahx-Ub-VS probe labelling

OTUB1, sequence (Q96FW1 whole entry): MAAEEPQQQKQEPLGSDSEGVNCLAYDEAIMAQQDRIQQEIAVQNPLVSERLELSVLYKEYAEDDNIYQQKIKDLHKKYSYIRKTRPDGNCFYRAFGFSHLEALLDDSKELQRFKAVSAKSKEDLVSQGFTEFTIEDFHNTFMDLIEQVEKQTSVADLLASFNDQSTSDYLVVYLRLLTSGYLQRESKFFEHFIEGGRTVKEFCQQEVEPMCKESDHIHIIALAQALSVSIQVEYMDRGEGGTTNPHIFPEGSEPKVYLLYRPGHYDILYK
ATXN3, sequence (P54252 whole entry): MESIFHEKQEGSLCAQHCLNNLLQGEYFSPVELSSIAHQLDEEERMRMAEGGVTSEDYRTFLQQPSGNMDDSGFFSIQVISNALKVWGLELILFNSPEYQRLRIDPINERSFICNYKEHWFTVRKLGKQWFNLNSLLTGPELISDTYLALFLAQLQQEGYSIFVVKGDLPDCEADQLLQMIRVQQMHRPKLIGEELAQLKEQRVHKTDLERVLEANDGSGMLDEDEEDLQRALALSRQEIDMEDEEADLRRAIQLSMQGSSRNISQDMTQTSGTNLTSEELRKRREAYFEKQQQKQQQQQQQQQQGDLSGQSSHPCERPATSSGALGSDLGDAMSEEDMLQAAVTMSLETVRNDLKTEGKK
EIF3H, sequence (O15372 whole entry): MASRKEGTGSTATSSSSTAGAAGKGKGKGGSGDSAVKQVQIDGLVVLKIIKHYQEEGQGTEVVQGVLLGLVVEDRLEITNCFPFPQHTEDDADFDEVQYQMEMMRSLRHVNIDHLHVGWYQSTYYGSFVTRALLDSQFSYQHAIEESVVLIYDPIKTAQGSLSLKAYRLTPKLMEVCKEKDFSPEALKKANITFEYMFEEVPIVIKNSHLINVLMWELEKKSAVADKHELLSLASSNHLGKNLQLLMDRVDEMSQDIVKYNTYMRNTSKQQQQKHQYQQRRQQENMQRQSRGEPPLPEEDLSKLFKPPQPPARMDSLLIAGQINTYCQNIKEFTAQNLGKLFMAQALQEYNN
EIF3F, sequence (O00303 whole entry): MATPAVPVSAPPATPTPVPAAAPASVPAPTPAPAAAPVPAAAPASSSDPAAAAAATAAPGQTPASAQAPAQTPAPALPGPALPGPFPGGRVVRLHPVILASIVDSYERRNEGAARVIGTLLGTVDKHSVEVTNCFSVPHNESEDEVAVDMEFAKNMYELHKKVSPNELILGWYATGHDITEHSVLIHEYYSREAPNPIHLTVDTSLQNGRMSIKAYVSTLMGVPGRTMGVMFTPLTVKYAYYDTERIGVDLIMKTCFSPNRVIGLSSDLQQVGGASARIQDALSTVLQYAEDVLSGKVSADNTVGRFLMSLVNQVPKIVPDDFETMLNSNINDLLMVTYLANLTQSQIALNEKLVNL

O=C(CCl)N1CCc2sccc2C1
inactive: ALG13 -0.104 | ATXN3 -0.969 | BAP1 -0.988 | EIF3F -0.211 | EIF3H -0.00567 | FAM105A -0.348 | OTUB1 -0.126 | OTUD4 -0.819 | OTUD5 -0.923
